# Screening results from PubChem BioAssay.
# An excerpt weighted towards active compounds, which were near 3.6% of everything screened.
# DUSP3 inh: VHR1 phosphatase inhibitors, primary screen, biochemical, absorbance, uHTS; Dual specificity protein phosphatase 3 (Homo sapiens), P51452; recombinant VHR phosphatase, pNPP absorbance; inhibition, % at 13.3 µM; actives 0.52% (n = 290,000); AID 1654, 2009; in the data active = inhibition above about 50%
# Target sequence (P51452 whole entry, looked up): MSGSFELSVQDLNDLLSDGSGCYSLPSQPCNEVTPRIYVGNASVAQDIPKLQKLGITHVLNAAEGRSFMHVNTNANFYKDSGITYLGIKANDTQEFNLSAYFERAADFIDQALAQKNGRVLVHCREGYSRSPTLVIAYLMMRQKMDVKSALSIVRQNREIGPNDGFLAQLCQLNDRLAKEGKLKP
# FBA Mtb inh: Mtb FBA enzyme inhibitors, primary screen, biochemical, fluorescence, strain H37Rv; Fructose-bisphosphate aldolase (Mycobacterium tuberculosis (strain ATCC 25618 / H37Rv)), …; purified M. tuberculosis FBA, fluorescence read-out; inhibition, % at 1 µM; actives 2.3% (n = 360,000); AID 588726, 2011;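 note: 0% = vehicle and 100% = reference inhibitor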
# Target sequence (P9WQA3 whole entry, looked up): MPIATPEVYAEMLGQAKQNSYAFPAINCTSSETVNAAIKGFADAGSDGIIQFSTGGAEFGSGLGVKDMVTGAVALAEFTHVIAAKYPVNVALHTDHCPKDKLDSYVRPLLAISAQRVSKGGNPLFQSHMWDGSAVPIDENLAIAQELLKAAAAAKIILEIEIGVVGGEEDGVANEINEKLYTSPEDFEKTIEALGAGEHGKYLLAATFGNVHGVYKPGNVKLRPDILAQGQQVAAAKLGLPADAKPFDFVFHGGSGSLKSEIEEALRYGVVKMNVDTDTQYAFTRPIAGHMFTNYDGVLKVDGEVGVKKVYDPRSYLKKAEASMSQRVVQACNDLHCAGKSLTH
# Mtb hypoxia inh: PubChem AID 1159583. M. tuberculosis hypoxia-regulated fluorescent reporter, fluorescence. fluorescence inhibition, % (concentration not given with the values). actives 0.1% (n = 300,000); in the data active = fluorescence inhibition mostly above about 23%, no sharp cut-off; inactive = mostly below about 17%
# GDH-TPI counter-1: GDH-TPI coupling enzyme inhibitors, primary screen, artefact control for M. tuberculosis FBA inhibitor project, biochemical, absorbance, full deck. GDH-TPI coupled enzyme counterscreen, NADH absorbance. inhibition, % at 4.8 µM. actives 1.2% (n = 360,000). AID 588335, 2011; in the data active = inhibition above about 30%;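 note: 0% = DMSO wells and 100% = wells lacking the enzyme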
# Mtb bLac sens: beta-lactam sensitization of Mtb H37Rv, H37Rv; inhibition, % at 25 µM; M. tuberculosis H37Rv growth with meropenem, percent inhibition; actives 0.27% (n = 330,000); call rule not given here;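 note: growth measured after seven days incubation then overnight dye step; 0% = bacteria only wells and 100% = bacteria with antibiotic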
# Mtb FBA confirm: M. tuberculosis aldolase blockers, biochemical, fluorescence, strain H37Rv, confirmation. shares compounds with FBA Mtb inh. purified M. tuberculosis FBA, fluorescence read-out. inhibition, % at 1 µM. actives 78% (n = 5,600);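 note: 0% = vehicle wells and 100% = reference inhibitor wells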
# GDH-TPI counter-2: GDH-TPI coupling enzyme inhibitors, artefact control for M. tuberculosis FBA inhibitor project, biochemical, fluorescence, high throughput; shares compounds with FBA Mtb inh; inhibition, % at 1 µM; actives 81% (n = 5,600); GDH-TPI coupled enzyme counterscreen; in the data active = inhibition above about 10%
# Numbers without * were called inactive; u = inconclusive; x = not tested or not shown; + = active, no number. Cut-off read from the data, not from the text of the source, unless noted: active = inhibition above about 27%; inactive = the rest.
SMILES,DUSP3 inh,FBA Mtb inh,Mtb hypoxia inh,GDH-TPI counter-1,Mtb bLac sens,Mtb FBA confirm,GDH-TPI counter-2
O=C(O)c1ccc(NN=Cc2ccncc2)cc1,x,x,3.2,x,x,x,x
O=C(C1=CC(c2coc3ccccc3c2=O)CC(OCCCCO)O1)N1CCOCC1 (stereo not given),x,x,3.1,x,x,x,x
CCOC(=O)c1cc2c(=O)n3ccccc3nc2n(C)c1=NC(=O)c1c(-c2c(F)cccc2Cl)noc1C,x,33.1*,8.1,-4.6,-9.8,162.2*,131.6*
COC(=O)c1cnn2c3c(c(C)nc12)CCCC3,-11.1,74.3*,4.1,2.4,4.2,130.2*,106.9*
OCc1ccccc1-c1nc(NCc2ccccc2)nc2ccsc12,x,62.9*,x,15.2,x,8.0,4.1
COc1ccc(-c2ccc3nnc(SCC(=O)NCC4CCCO4)n3n2)cc1 (stereo not given),x,33.6*,4.3,10.8,-5.0,171.7*,119.9*
COc1cc(-c2cnc3c(NC=O)cc(-c4ccc(N5CCN(C)CC5)cc4)cn23)cc(OC)c1OC,x,1.1,x,10.7,x,x,x
COc1ccc(C2CC(=O)C=C(c3cc(Br)ccc3OC)C2)cc1 (stereo not given),x,x,3.8,x,x,x,x
CCN(CC)C(=O)COc1ccc2c(c1)C(=O)CC(C)(C)O2,8.5,59.1*,-9.0,9.1,0.8,87.4*,71.5*
CCOC(=O)N1CCN(C(=O)c2ccc3nc(-c4ccccc4)c(-c4ccccc4)nc3c2)CC1,7.1,35.3*,4.5,24.8,61.9,99.4*,66.9*
Oc1ccc(Cl)cc1C=Nc1ccccc1Br,7.3,-0.9,11.5,-5.6,-3.4,x,x
COc1ccc(C2C3C=CCC[C@@]3(C)C(=O)N2Cc2ccccc2)cc1Cl (stereo not given in full),x,x,-10.4,x,x,x,x
COCC(=O)N1CCN(c2ccc([N+](=O)[O-])cc2)CC1,6.2,-15.3,x,17.5,-10.0,x,x
CC(CC(=O)NC1CCCCC1)=NNC(=O)COc1ccc(C)cc1Br,x,x,11.2,x,x,x,x
CCOc1ccc(-c2cc(C(=O)N3CCCC3)c3ccccc3n2)cc1,29.8,91.3*,2.0,9.0,u,152.5*,131.1*
COc1ccc2c(c1OC)c(=O)n1c3ccc(OC(C)C(=O)NCCN4CCOCC4)cc3c3ccnc2c31 (stereo not given),24.5,91.1*,x,5.9,1.7,84.0*,67.7*
Cc1cc(=O)oc2cc(OCC(=O)NCCCN3CCOCC3)ccc12,-3.4,15.0,x,12.3,-8.2,x,x
COc1ccccc1OCCn1cc(C=NNC(=O)c2ccncc2)c2ccccc21,x,x,24.7,x,x,x,x
CCOC1OC(C(=O)N2CCCCCCC2)=CC(c2csc3ccccc23)C1CCCO (stereo not given),x,x,6.8,x,x,x,x
CCCn1nc2cc(C(=O)NCc3ccc4c(c3)OCO4)ccc2c1OCC,6.4,61.9*,-2.5,0.9,14.8,186.1*,167.1*
COC(=O)c1c(C(=O)OC)c(C)n(Cc2ccco2)c1C,-12.0,-1.3,x,3.7,x,x,x
COC(=O)CNC(=O)COC(=O)c1cc(Cl)cc(Cl)c1N,22.2,109.5*,1.7,-2.7,93.8,+,+
COc1ccc(-c2ccc(OC)cc2)cc1,-27.2,2.7,x,10.4,1.0,x,x
CCN(C(=O)COC(=O)Cc1cccc2ccccc12)C1CCS(=O)(=O)C1 (stereo not given),x,0.4,11.5,1.0,2.2,x,x
CC(C)CNC(=O)COC(=O)c1cc(Cl)cc(Cl)c1N,11.6,78.2*,13.2,-1.0,7.7,+,+
SMILES,DUSP3 inh,FBA Mtb inh,Mtb hypoxia inh,GDH-TPI counter-1,Mtb bLac sens,Mtb FBA confirm,GDH-TPI counter-2
CC=C(C)C(=O)NCCN1C2=NCC(Cc3ccccc3)N2CC1Cc1ccc(O)cc1 (stereo not given),x,x,7.8,x,x,x,x
CCOc1ccc(-c2cc(C(=O)NN=C(C)c3cccnc3)c3ccccc3n2)cc1,x,x,-1.6,x,x,x,x
CCCS(=O)(=O)NCCc1csc(-c2ccc(OC)c(OC)c2)n1,21.3,34.7*,-2.1,5.0,-9.9,92.5*,77.6*
CCOC(=O)N1CCC(NC(=O)c2ccc3c(c2)N(Cc2ccc(F)cc2)CCS3)CC1,2.4,71.2*,x,5.0,-1.3,181.8*,150.6*
CCC(=O)Nc1cccc(-c2nc3ccc(C)cc3o2)c1,12.2,31.7*,11.9,4.3,13.9,114.8*,99.0*
Cc1cc(NN=Cc2ccccc2Br)nc2ccccc12,x,x,8.5,x,x,x,x
COc1ccc(-c2cc(C(=O)NC3CCCC3)c3ccccc3n2)cc1,-3.8,40.5*,2.4,21.0,17.7,72.0*,55.1*
C[C@@H]1CN([C@H](C)CO)C(=O)c2cc(/C=C/c3ccccc3)cnc2O[C@H]1CN(C)C(=O)NC1CCCCC1,x,59.7*,x,12.4,x,75.1*,69.6*
COc1cccc(Nc2ccccc2C(=O)O)c1,2.0,-2.0,13.4,6.8,-1.3,x,x
C=C(C)C(=O)Nc1cccc(C2=NOC3(C2)CC(C(N)=O)N(C(=O)CC#N)C3)c1 (stereo not given),x,x,4.6,x,x,x,x
Cc1ccc(C(=O)NC2CCSC2=O)cc1 (stereo not given),27.1,0.3,-5.0,14.1,10.2,x,x
CCCCNc1c(-c2ccc(-c3ccc(OC)cc3)c(OC)c2)nc2ccccn12,x,72.8*,6.5,22.9,93.4,82.3*,59.3*
COc1ccc(-c2nc3ccccc3s2)cc1NC(C)=O,10.6,72.7*,10.0,39.0*,-6.4,138.3*,117.7*
CCN(Cc1cn2cccnc2n1)C1CCCCC1,6.7,109.3*,2.5,-5.0,-9.9,-4.0,-2.1
COCCNC(=O)C1(C)CCN(C(=O)c2ccc3c(c2)C(C)(C)CCC3(C)C)C1 (stereo not given),x,27.2*,x,-0.9,x,-3.7,-7.5
O=C(c1ccccc1)c1nc2ccccc2n(CCCn2c(=O)c(C(=O)c3ccccc3)nc3ccccc32)c1=O,34.5,-3.2,2.5,20.4,-22.8,x,x
O=C(Cc1c[nH]c2ccccc12)NN=Cc1ccccc1O,x,x,3.2,x,x,x,x
CC(=NNC(=O)C1COc2ccccc2O1)c1cc2ccccc2o1 (stereo not given),x,x,4.6,x,x,x,x
FC(F)(F)c1nc2nncn2c2c1CCCCC2,22.1,35.5*,x,12.2,-4.6,133.2*,117.2*
Cc1c(C)c2ccc(OCC(=O)N3CC[C@@]4(O)CCCC[C@H]4C3)c(C)c2oc1=O,20.5,36.2*,x,3.9,-9.2,104.2*,92.2*
COc1cccc2c(=O)c(C(=O)NCc3cccs3)c[nH]c12,9.5,34.2*,11.4,12.2,3.5,32.3*,26.0*
Cn1c(C(=O)N[C@@H](Cc2ccccc2)C(=O)NCCC(=O)O)cc2cc(Cl)ccc21,20.1,2.8,4.0,13.9,9.0,x,x
